In PubChem BioAssay (NCATS):
Where “and” joins values, the source holds several entries; their conditions need not be identical. Identical values can stand only once. Results filed as inconclusive are left out. Calls of active or inactive are those of the source. Unless noted, calls follow the shape of the dose curve; as a rule, active = well fitted curve in the direction sought with a large enough effect; inconclusive = small, poorly fitted or top-dose-only effect, or another doubt; inactive = no such curve, though single readings can be large; an effect the other way counts as inactive or inconclusive.

Tests used:
[1] = Cell Viability - BJ (AID 421; calls by dose curve;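 also: potency is read from the fitted curve at half-maximal effect; cells exposed to compound for 40 hours at 37 °C before readout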); conditions: BJ fibroblast viability, qHTS
Method in brief: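 Cytotoxicity as drop in intracellular ATP (CellTiter-Glo, 20 min RT) after 40 hr compound exposure of BJ fibroblasts at 37 °C. Titrations scaled between DMSO and 100 uM tamoxifen, Hill-fitted for AC50.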

[2] = Cell Viability - Jurkat (AID 426;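 active = dose-dependent loss of cell ATP signal giving a full or clear fitted curve, ranked by lower potency value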; also: potency is read from the fitted curve at half-maximal effect); conditions: qHTS
Method in brief: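 qHTS, 1536-well; Jurkat E6-1, 5000 cells/well, complete medium; cpd 40 hr, 37 °C; CellTiter-Glo 20 min RT; luminescence. AC50 by Hill fit.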

[3] = Cell Viability - Hek293 (AID 427;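 active = compounds whose dose-response curve shows a full or clear partial loss of cell viability, called from curve shape rather than a numeric limit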;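 also: potency is read from the fitted curve at half-maximal effect; cells exposed to compound for 40 hours at 37 °C before reading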); conditions: qHTS
Method in brief: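 Luminescent ATP content (CellTiter-Glo, 20 min at room temperature) was measured after a 40 hr, 37 °C compound exposure of HEK293 cells. AC50 values came from Hill-equation fits of qHTS concentration-response data normalized to DMSO and 100 uM tamoxifen.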

[4] = Cell Viability - MRC5 (AID 434; calls by dose curve;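 also: potency is read from the fitted curve at half-maximal effect; potency reflects cytotoxicity seen as loss of intracellular ATP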); conditions: MRC5 lung fibroblast viability, qHTS
Method in brief: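 MRC5 normal human lung fibroblasts (1500/well) were treated with compounds for 40 hr at 37 °C in complete medium, and viable cells were measured as intracellular ATP by CellTiter-Glo luminescence. AC50 came from Hill fits, normalized to DMSO and 100 uM tamoxifen.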

[5] = Cell Viability - SK-N-SH (AID 435; calls by dose curve;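 also: potency is read from the fitted curve at half-maximal effect; compound exposure lasted 40 h at 37 °C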); conditions: SK-N-SH neuroblastoma cell viability qHTS
Method in brief: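 Human neuroblastoma line, 40 h exposure at 37 °C, ATP quantified via luciferase luminescence; DMSO and 100 uM tamoxifen define 0 and 100% inhibition for AC50 fitting.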

[6] = target: Mitogen-activated protein kinase 10 (Mus musculus) (UniProt Q61831); experiment: JNK3 AlphaScreen Assay (AID 530; active = well fitted curve in either direction with a large enough effect, not every such curve was filed as active;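 also: kinase came from lysate of stimulated human HepG2 cells; signal reports phosphorylation of biotinylated GST-cJun 1-79 at Ser73 with 10 µM ATP; % is scaled to controls: 0 for no effect and ±100 for the full control effect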)
Method in brief: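 Inhibitors reduce antibody binding to phosphorylated biotin-cJun, lowering AlphaScreen luminescence. Lysates from HepG2 cells pre-activated by IL-1beta plus TNF-alpha supplied JNK3; compounds were titrated.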

[7] = Cell Viability - N2a (AID 540); conditions: N2a mouse neuroblastoma cell viability; at 92.2 µM (top of the series);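 also: plate controls were DMSO alone for no effect and tamoxifen control for full effect; nearly all actives have a fitted effect of over 45% in size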
Method in brief: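 Luminescent ATP signal (CellTiter-Glo, 20 min at room temperature) served as the viability read-out after N2a cells were treated with compounds for 40 hours at 37 °C. Concentration-response data were fitted to the Hill equation for AC50.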

[8] = Cell Viability - NIH 3T3 (AID 541); conditions: NIH 3T3 cell viability, qHTS; activity change, negative = cytotoxicity: at 92.2 µM (top of the series);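 also: plate controls were DMSO alone for no effect and tamoxifen positive control for full effect; nearly all actives have a fitted effect of over 25% in size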
Method in brief: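 Luminescent ATP signal (CellTiter-Glo) served as the viability read-out after NIH 3T3 cells were exposed to compounds over a concentration range for 40 hr at 37 °C. Hill-equation modelling of concentration-response data gave AC50.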

[9] = Cell Viability - HUV-EC-C (AID 542); also: % is scaled to controls: 0 for no effect and ±100 for the full control effect; nearly all actives have a fitted effect of over 35% in size
Method in brief: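 qHTS cytotoxicity: HUV-EC-C, 1000 cells/well, 5 hr settle, compound 40 hr 37 °C, CellTiter-Glo, luminescence. AC50 via Hill equation.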

[10] = Cell Viability - H-4-II-E (AID 543); also: nearly all actives have a fitted effect of over 35% in size; also: potency is read from the fitted curve at half-maximal effect
Method in brief: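 Luminescent ATP signal (CellTiter-Glo) served as the viability read-out, with cytotoxicity seen as a concentration-dependent ATP drop. Cells were treated for 40 hours in complete medium. AC50 values derive from Hill-equation modelling.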

[11] = Cell Viability - SH-SY5Y (AID 544); also: nearly all actives have a fitted effect of over 55% in size; also: potency is read from the fitted curve at half-maximal effect
Method in brief: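 Luminescent ATP read-out (CellTiter-Glo) measures loss of viable SH-SY5Y neuroblastoma cells after 40 hr compound exposure at 37 °C. AC50 values derive from standard Hill modelling of qHTS concentration-response data.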

[12] = Cell Viability - Renal Proximal Tubule (AID 545); conditions: renal proximal tubule cells viability, primary cells of rat origin; at 91.7 µM (top of the series);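 also: 0% = DMSO only and -100% = 100 µM tamoxifen; nearly all actives have a fitted effect of over 40% in size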
Method in brief: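 In this qHTS format, normal rat kidney-derived proximal tubule cells in complete culture medium receive compound titrations, then sit 40 hours at 37 °C before luciferase-based ATP quantitation; potency is reported as AC50 from concentration-response curves.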

[13] = Cell Viability - Mesenchymal (AID 546);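 also: cells exposed to compound for 40 hours before reading; 0% = DMSO only and -100% = 100 µM tamoxifen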
Method in brief: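 Normal human renal glomerulus-derived kidney mesenchymal cells, 1000 per well in complete medium, were treated with compounds for 40 hr at 37 °C. Viability was read as intracellular ATP by CellTiter-Glo luminescence; AC50 values came from Hill-equation fits of qHTS concentration-response data.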

[O-][N+](=Nc1ccccc1)c1ccccc1
inactive: Potency [1] > 92 µM | Potency [2] > 92 µM | Potency [3] > 92 µM | Potency [4] > 92 µM | Potency [5] > 92 µM | outcome [6] | activity change, negative = cytotoxicity [7] 4.21% | activity change, negative = cytotoxicity [8] -5.77% | Potency [9] | Potency [10] | Potency [11] | activity change, negative = cytotoxicity [12] -0.723% | outcome [13]

CO/N=C(/C(=O)N[C@@H]1C(=O)N2C(C(=O)O)=C(COC(N)=O)CS[C@H]12)c1ccco1
inactive: Potency [1] > 92 µM | Potency [2] > 92 µM | Potency [3] > 92 µM | Potency [4] > 92 µM | Potency [5] > 92 µM | outcome [6] | activity change, negative = cytotoxicity [7] 8.73% | activity change, negative = cytotoxicity [8] -7.55% | Potency [9] | Potency [10] | Potency [11] | activity change, negative = cytotoxicity [12] 4.36% | outcome [13]

C=C1C(CCl)(CCl)C2(Cl)C(Cl)C(Cl)C1(Cl)C2(Cl)Cl (stereo not drawn)
active: Potency [2] 31 µM | Potency [3] 48.2 µM | Potency [5] 50 µM | activity change, negative = cytotoxicity [7] -112% | activity change, negative = cytotoxicity [8] -80.2% | Potency [10] 50.1 µM | Potency [11] 31.6 µM | activity change, negative = cytotoxicity [12] -88.3%
inactive: Potency [4] > 92 µM

COC(=O)c1ccccc1O
inactive: Potency [1] > 92 µM | Potency [2] > 92 µM | Potency [3] > 92 µM | Potency [4] > 92 µM | Potency [5] > 92 µM | outcome [6] | activity change, negative = cytotoxicity [7] 0.567% | activity change, negative = cytotoxicity [8] 6.05% | Potency [9] | Potency [10] | Potency [11] | activity change, negative = cytotoxicity [12] -0.7% | outcome [13]

CC1=CCC2CC1C2(C)C (stereo not drawn)
inactive: Potency [1] > 92 µM | Potency [2] > 92 µM | Potency [3] > 92 µM | Potency [4] > 92 µM | Potency [5] > 92 µM | outcome [6] | activity change, negative = cytotoxicity [7] 4.74% | activity change, negative = cytotoxicity [8] -3.47% | Potency [9] | Potency [10] | Potency [11] | activity change, negative = cytotoxicity [12] 2.31% | outcome [13]

O=P(O)(O)O
inactive: Potency [1] > 92 µM | Potency [2] > 92 µM | Potency [3] > 92 µM | Potency [4] > 92 µM | Potency [5] > 92 µM | outcome [6] | activity change, negative = cytotoxicity [7] -12.4% | activity change, negative = cytotoxicity [8] -8.72% | Potency [9] | Potency [10] | Potency [11] | activity change, negative = cytotoxicity [12] -7.24% | outcome [13]

Cc1ccc(S(=O)(=O)O)cc1C
inactive: Potency [1] > 92 µM | Potency [2] > 92 µM | Potency [3] > 92 µM | Potency [4] > 92 µM | Potency [5] > 92 µM | outcome [6] | activity change, negative = cytotoxicity [7] -7.07% | Potency [9] | Potency [10] | Potency [11] | activity change, negative = cytotoxicity [12] -15.2% | outcome [13]

OCC(O)CO
inactive: Potency [1] > 92 µM | Potency [2] > 92 µM | Potency [3] > 92 µM | Potency [4] > 92 µM | Potency [5] > 92 µM | outcome [6] | activity change, negative = cytotoxicity [7] -3.4% and 8.03% | activity change, negative = cytotoxicity [8] -10.7% and -2.8% | Potency [9] | Potency [10] | Potency [11] | activity change, negative = cytotoxicity [12] -12.3% and -5.8% | outcome [13]

NCCN
inactive: Potency [1] > 92 µM | Potency [2] > 92 µM | Potency [3] > 92 µM | Potency [4] > 92 µM | Potency [5] > 92 µM | outcome [6] | activity change, negative = cytotoxicity [7] 5.1% | activity change, negative = cytotoxicity [8] -4.12% | Potency [9] | Potency [10] | Potency [11] | activity change, negative = cytotoxicity [12] 7.8% | outcome [13]

CCOC(C)OCC
inactive: Potency [1] > 92 µM | Potency [2] > 92 µM | Potency [3] > 92 µM | Potency [4] > 92 µM | Potency [5] > 92 µM | outcome [6] | activity change, negative = cytotoxicity [7] -0.722% | activity change, negative = cytotoxicity [8] -3.45% | Potency [9] | Potency [10] | Potency [11] | activity change, negative = cytotoxicity [12] -8.55% | outcome [13]

C[C@H](CCC(=O)O)[C@H]1CC[C@H]2[C@@H]3[C@H](O)C[C@@H]4C[C@H](O)CC[C@]4(C)[C@H]3C[C@H](O)[C@]12C
inactive: Potency [1] > 92 µM | Potency [2] > 92 µM | Potency [3] > 92 µM | Potency [4] > 92 µM | Potency [5] > 92 µM | outcome [6] | activity change, negative = cytotoxicity [7] -9.32% | activity change, negative = cytotoxicity [8] -13.2% | Potency [9] | Potency [10] | Potency [11] | activity change, negative = cytotoxicity [12] 5.01% | outcome [13]
